From PubChem BioAssay
This is a sample that favours compounds with a hit; in the whole collection about 19% have one here.
TDP1 cell noCPT: qHTS for Inhibitors of human tyrosyl-DNA phosphodiesterase 1 (TDP1): qHTS in cells in absence of CPT; actives 15% (n = 420,000); DT40 Tdp1-/- hTDP1 cells, no CPT, ATP luminescence, 48 h; Potency, µM (highest dose often 46.2 µM), usual class: inhibitors; also: nearly all actives have a fitted effect of over 55% in size
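Cells were dispensed at 400 per well, compounds added by pin tool, plates incubated ≥48 hr at 37 °C, then CellTiter-Glo added for 30 min at room temperature before luminescence reading. Line: DT40 Tdp1-/- complemented with hTDP1; camptothecin omitted.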
TDP1 block: TDP1 (human) enzyme inhibition | recombinant TDP1, AlphaScreen DNA substrate cleavage | Potency, µM (series often up to 130 µM), actives largely listed as inhibitors | actives 0.28% (n = 350,000) | AID 485290; also: nearly all actives have a fitted effect of over 40% in size
Target sequence (Q9NUW8 whole entry, looked up): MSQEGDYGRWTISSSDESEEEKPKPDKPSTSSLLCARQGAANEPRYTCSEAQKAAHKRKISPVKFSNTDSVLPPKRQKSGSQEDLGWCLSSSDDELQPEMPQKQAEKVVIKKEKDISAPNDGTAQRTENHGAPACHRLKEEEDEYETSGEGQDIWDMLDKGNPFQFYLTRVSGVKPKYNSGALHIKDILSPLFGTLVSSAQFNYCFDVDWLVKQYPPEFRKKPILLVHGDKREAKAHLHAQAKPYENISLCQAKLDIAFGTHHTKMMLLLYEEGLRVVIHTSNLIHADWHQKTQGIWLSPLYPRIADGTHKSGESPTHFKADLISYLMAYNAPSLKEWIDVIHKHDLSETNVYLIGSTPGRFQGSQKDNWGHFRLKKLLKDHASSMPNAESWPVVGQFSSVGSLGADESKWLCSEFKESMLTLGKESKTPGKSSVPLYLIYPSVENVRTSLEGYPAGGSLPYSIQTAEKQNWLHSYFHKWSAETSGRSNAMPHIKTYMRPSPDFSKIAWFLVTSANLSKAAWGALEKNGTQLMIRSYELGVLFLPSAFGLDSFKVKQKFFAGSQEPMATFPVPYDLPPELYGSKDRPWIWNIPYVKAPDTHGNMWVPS
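Tdp1 1 nM final; 15 min RT w/ cpd; substrate 15 nM, 5 min; beads 10 ug/ml, 10 min; AlphaScreen read. Neg ctrl: no enzyme.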
DT40 TDP1 CPT: DT40-hTDP1 cell growth loss with CPT | chicken DT40 Tdp1-/-;hTDP1 cells + 20 nM CPT, ATP luminescence, 48 h | Potency, µM (top dose mostly 46.2 µM), hits mostly inhibitors | actives 12% (n = 420,000) | AID 686979; also: nearly all actives have a fitted effect of over 55% in size
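Chicken DT40 Tdp1-/- cells stably complemented with human TDP1 were seeded at 400 cells/well in medium containing 20 nM camptothecin, exposed to pin-transferred compounds, and grown at 37 °C for at least 48 hr. Viability was read as ATP luminescence.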
TGFb SMAD3 inh: blocks TGF-b signaling | actives 1.2% (n = 410,000) | Potency, µM (highest dose often 46.1 µM), most hits filed as inhibitors | HepG2 CAGA-GFP TGF-b/SMAD3 reporter, GFP fluorescence, 18 h; TGF-beta stimulated, 500 pg/mL final; also: nearly all actives have a fitted effect of over 65% in size
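Inhibition of TGF-beta-driven CAGA-GFP reporter expression in HEPG2 cells is measured by cellular GFP fluorescence after 18 h stimulation with 500 pg/mL recombinant TGF-beta in 1% FBS medium at 37 degrees C.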
IL-1B inflam inh: inhibitors of inflammasome signaling (IL-1 beta secretion); THP-1 LPS/ATP IL-1B secretion, AlphaLISA, 16 h; hits give low values; activity change, % at 57.5 µM; actives 4.7% (n = 360,000); in the data active = activity change below about -50%; inconclusive = mostly about -30% to -49%
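Secreted IL-1B measured by AlphaLISA bead assay after 16 h compound exposure of THP-1 cells; compounds (final up to 57.5 uM) added 1 h before LPS (250 ng/mL) and ATP (1.25 mM) stimulation; lower signal means less secretion.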
HepG2 tox: HepG2 cytotoxicity, counter-screen for TGF-b inhibitors; Potency, µM (doses to about 46.1 µM), usual class: cytotoxic; HepG2 CAGA-GFP viability, ATP luminescence, 18 h; actives 0.76% (n = 410,000)
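HepG2 CAGA-GFP cells (1000/well, DMEM with 1% FBS) received compound, then TGF-beta at 500 pg/mL final, and were incubated 18 hours at 37 degrees C. Viability was read by CellTiter-Glo luminescence. Media-only wells were set as complete cell-killing and DMSO as no toxicity.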
A number is an active result; n = inactive; u = inconclusive; x = no result shown. Unless noted, calls follow the shape of the dose curve; as a rule, active = well fitted curve in the direction sought with a large enough effect; inconclusive = small, poorly fitted or top-dose-only effect, or another doubt; inactive = no such curve, though single readings can be large; an effect the other way counts as inactive or inconclusive.

SMILES | TDP1 cell noCPT | TDP1 block | DT40 TDP1 CPT | TGFb SMAD3 inh | IL-1B inflam inh | HepG2 tox
CN(CC[C@@H](Oc1ccc(C(F)(F)F)cc1)c1ccccc1)CC(=O)O | x | n | x | x | x | x
O=C1CC(Sc2cccs2)C(=O)N1c1ccccc1 (centres undefined) | 3.7µM | n | 3.7µM | n | n | n
CCOC(=O)Nc1ccc2c(c1)N(C(=O)CCN1CCN(C)CC1)c1ccccc1S2 | n | n | u | n | n | n
Cc1ccc(-c2nnc(SCC(=O)N3CCc4ccccc43)o2)cc1 | n | n | n | n | x | n
COc1ccc(CCNC(=O)CCSc2nc(-c3ccco3)cc(C(F)(F)F)n2)cc1OC | 16µM | n | 15µM | n | u | n
CCC1CCCCN1C(=O)c1ccc2c(c1)N(Cc1cccc(Cl)c1)C(=O)c1ccccc1S2(=O)=O (centres undefined) | 16µM | n | 18µM | n | x | n
COC(=O)c1[nH]c2cc(C)ccc2c1NC(=O)CN1CCCc2ccccc21 | 26µM | n | u | n | n | n
O=C(CNS(=O)(=O)c1ccccc1)Nc1ccc(C(F)(F)F)cc1 | 16µM | n | 16µM | n | n | n
Cc1cc(NC(=O)CN(c2cccc(C)c2C)S(=O)(=O)c2ccccc2)ccc1Br | 16µM | x | 18µM | u | x | n
Cc1ccc(CC(=O)NCc2nc(-c3cccc(C)c3)no2)cc1 | u | n | n | n | x | n
COC(=O)c1c(-c2ccccc2OC)sc2ccc(OC)cc12 | u | n | u | n | n | n
COc1ccc(OC(F)(F)F)cc1CC1(C)C(=O)Nc2ccc(-c3ccsc3)cc21 (centres undefined) | u | x | u | 12.6µM | n | n
O=C(CNc1cccc(C(F)(F)F)c1)Nc1cccc(S(=O)(=O)N2CCCC2)c1 | n | n | 13µM | u | u | n
CNC(=S)NNC(=O)c1ccccc1Cl | n | n | n | n | n | n
COc1ccc(CNc2cc(NCCCO)c([N+](=O)[O-])c3nonc23)cc1 | 6.5µM | n | 21µM | n | n | n
Cn1c(=O)c(C(=O)c2ccccc2)nc2ccccc21 | n | n | n | n | n | n
CC1CCCCC1NC(=O)COC(=O)c1ccc([N+](=O)[O-])o1 (centres undefined) | n | n | n | n | n | n
Cc1ccc(CNS(=O)(=O)c2cc3c(cc2C)NC(=O)CO3)cc1 | u | n | u | n | n | n
CCCN(CCC)C(=O)Cn1c(=O)n(-c2ccc(CC)cc2)c(=O)c2c3c(sc21)CCC3 | 16µM | n | u | n | x | n
CCCCn1c(CCC)nc([N+](=O)[O-])c1Sc1ccc(Cl)cn1 | u | n | 18µM | n | u | n
COc1cc(OC)c(N(C)S(=O)(=O)c2cccc(C(=O)OCC(=O)NCc3ccco3)c2)cc1Cl | u | n | u | n | n | n
CC1CCCN(c2ccc(C(=O)OCn3nnc4ccccc4c3=O)cc2[N+](=O)[O-])C1 (centres undefined) | u | n | u | n | n | n
O=C(N/N=C/c1ccc(Cl)cc1Cl)c1ccc(-n2cnnn2)cc1 | n | n | n | n | n | n
CCc1nc2ccccc2n1CCCCOc1ccc(Cl)cc1 | u | n | 21µM | u | x | n
COc1cccc(Cn2c(CNC(=O)c3cc([N+](=O)[O-])ccc3Cl)nc3cccnc32)c1 | u | n | 16µM | n | x | n
COc1cc(Cn2c(=O)oc3ccc(C)cc32)ccc1OC(C)C | n | n | n | n | n | n
CCN(C(=O)CCn1cnc2onc(-c3ccc(F)cc3)c2c1=O)c1ccc(OC)cc1 | 18.4µM | n | 16.4µM | u | x | n
O=C(OCC(=O)N1N=C(c2ccc(Cl)cc2)CC1c1ccco1)c1cncc(Br)c1 (centres undefined) | 23µM | n | u | n | u | n
